# Rows were chosen to be rich in hits. Some 5.7% of all compounds tested hit in one or more screens of this group.
# HepG2 tox = counter-screen for TGF-b inhibitors: cytotoxicity in HepG2 cells; actives 0.76% (n = 410,000); AID 588856; Potency, µM (titrated, usually from 46.1 µM), without a hit: at the top dose activity change, negative = cytotoxicity, actives largely listed as cytotoxic; HepG2 CAGA-GFP viability, ATP luminescence, 18 h; also: potency is read from the fitted curve at half-maximal effect
#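 CellTiter-Glo luminescence gave cytotoxicity after 18 hours at 37 degrees C. The cells were HepG2 CAGA-GFP in 1% FBS DMEM, stimulated with 500 pg/mL TGF-beta after compound addition. %Activity was normalised to no-cell wells (complete cell-killing) and DMSO (no toxicity), and curves were fitted and classified.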
# TGFb SMAD3 inh = inhibitors of TGF-b signaling. HepG2 CAGA-GFP TGF-b/SMAD3 reporter, GFP fluorescence, 18 h; TGF-beta stimulated, 500 pg/mL final. Potency, µM (top dose mostly 46.1 µM), for the others: top-dose activity, negative = inhibition, actives largely listed as inhibitors. AID 588855. actives 1.2% (n = 410,000); also: potency is read from the fitted curve at half-maximal effect; % is scaled to controls: 0 for no effect and ±100 for the full control effect; nearly all actives have a fitted effect of over 65% in size
#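 First, reporter cells (HEPG2 CAGA-GFP) rested 2 h at 37 degrees C. Next, compounds were pinned in and TGF-beta added to 500 pg/mL final. After 18 h, GFP was imaged per cell and summed per well.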
# IL-1B inflam inh = inflammasome signaling inhibition, IL-1 beta readout. THP-1 LPS/ATP IL-1B secretion, AlphaLISA, 16 h; stronger effect = lower value. activity change, % at 57.5 µM. AID 743279. actives 4.7% (n = 360,000); in the data active = activity change below about -50%; inconclusive = mostly about -30% to -49%; also: % is scaled to controls: 0 for no effect and ±100 for the full control effect
#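 Secreted IL-1B measured by AlphaLISA bead assay after 16 h compound exposure of THP-1 cells; compounds (final up to 57.5 uM) added 1 h before LPS (250 ng/mL) and ATP (1.25 mM) stimulation; lower signal means less secretion.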
# ATXN2 expr inh = inhibitors of ATXN2 expression. HEK-293 ATXN2-luciferase reporter, luminescence, 24 h. Potency, µM (highest dose often 57 µM), for the others: top-dose activity change, negative = inhibition, most hits filed as inhibitors. actives 0.72% (n = 360,000); also: potency is read from the fitted curve at half-maximal effect; % is scaled to controls: 0 for no effect and ±100 for the full control effect; nearly all actives have a fitted effect of over 55% in size
#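 qHTS (up to 57 uM final) was run with 24 h compound exposure of reporter cells at 37 °C. Each well was multiplexed: SteadyGlo luminescence measured ATXN2-luciferase expression after a fluorogenic Gly-Phe-AFC viability readout (25 uM final).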
# ATXN viability = viability counter-screen for ATXN expression inhibitors | S2 cells (HEK-293 line with an ATXN2-luciferase reporter) viability, CellTiter-Fluor protease fluorescence, 24 h | Potency, µM (top dose mostly 56.7 µM), usual class: cytotoxic | actives 0.49% (n = 400,000) | AID 651635; also: potency is read from the fitted curve at half-maximal effect; nearly all actives have a fitted effect of over 40% in size
# * marks the source's active call; other numbers are inactive results; i = inactive; ? = inconclusive; · = no result shown; ! = not confirmed by another sample; [ ] = dose if it differs, or a comment. Unless noted, calls follow the shape of the dose curve; as a rule, active = well fitted curve in the direction sought with a large enough effect; inconclusive = small, poorly fitted or top-dose-only effect, or another doubt; inactive = no such curve, though single readings can be large; an effect the other way counts as inactive or inconclusive.
SMILES,HepG2 tox,TGFb SMAD3 inh,IL-1B inflam inh,ATXN2 expr inh,ATXN viability
O=C(/C=C/c1ccc(Cl)cc1Cl)n1cccn1,-21%,-9%,-61*,-17%,i
Fc1cccc(-c2cc3nc(-c4ccccc4)cc(N4CCC5(CC4)OCCO5)n3n2)c1,0%,9%,-14,-1%,i
CCOC(=O)C1=C(C)N(c2ccccc2)C(=O)/C1=C\c1ccco1,6%,9%,-59*,11%,i
CCN(CC)C(=O)CSC1=N/C(=C/c2ccco2)C(=O)N1c1ccc(OC)c(Cl)c1,-17%,?,-54*,?,5µM*
CN1C2CCC1/C(=C/c1cccn1C)C(=O)/C2=C\c1cccn1C,-16%,96%,-15,-31%,·
COc1cccc(C(=O)NC2CCN(C(=O)N3c4ccccc4Sc4ccccc43)CC2)c1,-18%,-23%,-57*,?,i
Cc1cc(N(C)C)nc(Nc2ccccc2)n1,-11%,11%,-79*,·,i
SCc1nc2ccccc2[nH]1,-11%,2%,·,·,·
Cc1cccc(Cn2cc(C(=O)c3ccccc3)c(=O)c3cc4c(cc32)OCO4)c1,0%,0%,·,-20%,?
O=C(NCCCO)c1cc2c([nH]c3ccccc32)c(-c2ccccc2)n1,-13%,-6%,-88*,-35%,?
COc1ccc(C(=O)NCC2Cc3cc(C)cc(-c4nc5ccccc5s4)c3O2)c(OC)c1OC (stereo unspecified),·,·,·,·,i
NS(=O)(=O)c1ccc(NC(=O)c2ccc(-c3ccccc3)cc2)cc1,-3%,-15%,26,-26%,i
COC(=O)c1ccccc1COc1cccn2c(N(C)Cc3cccs3)c(C)nc12,-41%,?,-78*,18µM*,i
Cc1ccc(CNCc2c(C(=O)O)n(Cc3ccc(C)cc3)c3cc(C)ccc23)cc1,-108%,28µM*,·,?,·
COCCNc1ccc2cc(S(=O)(=O)N3CCCCC3)ccc2n1,-12%,-10%,·,-1%,i
CCn1cc2nc(SCc3cccc(C(F)(F)F)c3)n(Cc3ccc(Cl)cc3)c(=O)c2n1,7%,-4%,·,-3%,i
CCOc1ccc(-c2nc(CSCC(=O)NC3CCN(Cc4ccccc4)CC3)c(C)o2)cc1,-40%,?,-21,·,i
C=CCC[C@H](Cc1ccc(F)cc1)C(=O)OC[C@H](Cc1c[nH]c2ccccc12)NC(=O)[C@@H](CC=C)CC(=O)N[C@H](CO)Cc1ccccc1,-107%,13µM*,?,0%,?
CCSc1nn(CC(=O)Nc2cccc(CC)c2)c(N)c1S(=O)(=O)c1ccccc1,-39%,11µM*,·,?,?
Cc1ccc2c(c1)C(=O)C(=O)N2Cc1ccc(C(F)(F)F)cc1,18µM*,16µM*,63,?,28µM*
CNC(=O)c1ccc(N2C(=S)N(c3cnc(C#N)c(C(F)(F)F)c3)C(=O)C23CCC3)cc1F,·,·,·,14µM*,·
CC(=O)Nc1ccc(S(=O)(=O)O)c2cc(S(=O)(=O)O)c(N=Nc3ccc(N=Nc4ccc(S(=O)(=O)O)cc4)c4ccc(S(=O)(=O)O)cc34)c(O)c12,-26%,-6%,·,·,·
CC(=O)Nc1ccc(Oc2ccc([N+](=O)[O-])cc2Cl)cc1,-21%,?,-73*,-19%,?
CCOC(=O)C1(Cc2cccc(OC)c2)CCN(Cc2cccc(OC)c2OC)CC1,-34%,?,-65*,?,?
N#Cc1cnc2nc(SCc3ccccc3)nn2c1,-16%,-1%,-70*,-19%,i
SMILES,HepG2 tox,TGFb SMAD3 inh,IL-1B inflam inh,ATXN2 expr inh,ATXN viability
CCOc1ccc(-n2cnc3sc4c(c3c2=O)CCCC4)cc1,6%,-13%,-63*,43%,i
CC(=N)c1c(O)c2ccccc2oc1=O,-2%,6%,?,8%,i
Cc1ccc(CSc2ncc(Cl)c(C(=O)Oc3ccc(F)cc3)n2)cc1,-55%,-20%,·,·,·
S=C(NCCc1ccccn1)Nc1cc(Cl)cc(Cl)c1,-3%,-23%,-77*,-25%,i
S=C(NCc1ccccc1)Nc1ccc2ccccc2c1,-16%,?,-76*,49%,i
COc1ccc(OC)c2sc(N(CCN(C)C)C(=O)/C=C/c3cccs3)nc12,16µM*,?,-103*,?,·
CN1CCN(C2=Cc3cc(Cl)ccc3Sc3cc(F)ccc32)CC1,-87%,?,-100*,?,?
O=C(Cn1c(=O)oc2ccccc21)Nc1ccc(Cl)cc1Cl,-7%,-9%,5,14%,i
COC(=O)CCC(=O)Nc1ccc(Cl)c(Cl)c1,-17%,-6%,-15,-7%,i
CCN(CC)CCn1c2ccccc2c2nc3ccccc3nc21,-26%,?,-97*,·,?
CN1CCN(CCOC2Cc3ccccc3Sc3ccc(Cl)cc32)CC1 (stereo unspecified),-29%,?,-71*,-16%,i
OCCCNc1ncnc2c1ncn2[C@H]1CN(Cc2ccncc2)C[C@@H](CO)O1,15%,1%,24,17%,i
O=C(NCCCN1CCCC1)c1ccc2c(c1)N(Cc1ccccc1F)C(=O)c1ccccc1S2(=O)=O,0%,2%,?,2%,i
COc1ccc(-c2nc3scc(CCNC(=O)c4cccc(Br)c4)n3n2)cc1,-21%,?,·,?,18µM*
CC(=O)c1cccc(Nc2cc(C)nc3c(C)cc(C)cc23)c1,-44%,?,-53*,?,?
COc1ccc(-c2cc(C(F)(F)F)nc(SCC(=O)N3CCCCC3)n2)cc1,4%,?,·,-12%,i
NC(=O)c1cc(-c2ccccc2)sc1NC(=O)CN1CCCCC1,-26%,?,-51*,-19%,?
CCN(Cc1cnn(C)c1)C(=O)c1ccc(OC2CCN(S(=O)(=O)N(C)C)CC2)cc1,-7%,-5%,-68*,1%[11.3 µM],i
Cc1cc(C)cc(NC(=O)C2CC23CCN(Cc2ccc4ncccc4c2)CC3)c1 (stereo unspecified),·,·,·,·,i
O=C(N/N=C/c1ccc(O)cc1)c1cc(-c2ccccc2)nc2ccccc12,-19%,1%,26,108%,i

# Screening data: PubChem, National Center for Advancing Translational Sciences (NCATS)
